Reference: PubChem BioAssay (NCI)
About 79,000 compounds went through this panel and 15% of them were active in at least one assay; those are over-represented in the sample as a whole. Active and inactive are the calls of the source. No stated cut-off is given here; in the data, active means growth inhibition above about 70%; inactive means the rest.

What was measured:
[1] = NCI Yeast Anticancer Drug Screen. Data for the rad52 strain (AID 147);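 further: 0% = growth of vehicle-treated control cultures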; settings: S. cerevisiae rad52 mutant growth inhibition, hits give high values
Procedure, shortened: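 DNA repair-defective yeast; compound exposure; growth scored against vehicle controls.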

[2] = NCI Yeast Anticancer Drug Screen. Data for the wt1 strain (AID 149);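 further: 0% = growth of vehicle-treated wt1 cultures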; settings: S. cerevisiae wt1 strain (SPY 50644) growth inhibition, hits give high values
Procedure, shortened: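 Readout: yeast growth inhibition, normalised to vehicle controls, in the wt1 strain exposed to test compounds.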

[3] = NCI Yeast Anticancer Drug Screen. Data for the rad50EPP+ strain (AID 151);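 further: 0% = growth of vehicle-treated control cultures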; settings: S. cerevisiae rad50 mutant strain, hits give high values
Procedure, shortened: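 rad50EPP+ yeast treated with test compounds. Readout: growth vs vehicle control.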

[4] = NCI Yeast Anticancer Drug Screen. Data for the mgt1 strain (AID 153); settings: S. cerevisiae mgt1 mutant growth inhibition, hits give high values
Procedure, shortened: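 Growth inhibition relative to vehicle controls was scored for the mgt1 yeast strain after compound exposure.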

[5] = NCI Yeast Anticancer Drug Screen. Data for the rad50 strain (AID 155);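 further: 0% = growth of vehicle-only cultures of the same strain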; settings: S. cerevisiae rad50 strain growth inhibition, hits give high values
Procedure, shortened: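 Compounds were tested on a yeast strain with an engineered DNA damage repair alteration; the reported value is growth inhibition normalised to vehicle treatment.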

[6] = NCI Yeast Anticancer Drug Screen. Data for the mec2-1 strain (AID 157); settings: S. cerevisiae mec2-1 strain, hits give high values
Procedure, shortened: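 Growth inhibition is read against vehicle-treated controls after compound exposure of the mec2-1 yeast strain, which is defective in DNA damage repair or cell cycle control.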

[7] = NCI Yeast Anticancer Drug Screen. Data for the rad14 strain (AID 159);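 further: 0% = growth of vehicle-treated control cultures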; settings: S. cerevisiae rad14 strain growth inhibition, hits give high values
Procedure, shortened: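 Compound-treated yeast with a defined DNA-repair lesion; growth inhibition normalised to vehicle-treated cultures.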

[8] = NCI Yeast Anticancer Drug Screen. Data for the sgs1 mgt1 strain (AID 161);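 further: 0% = growth of cultures given vehicle only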; settings: S. cerevisiae sgs1 mgt1 strain, hits give high values
Procedure, shortened: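 This yeast growth screen uses a strain with defined DNA-repair lesions; compound-treated growth is compared with vehicle-treated growth.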

[9] = NCI Yeast Anticancer Drug Screen. Data for the CLN2oe strain (AID 163);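 further: 0% = growth of vehicle-only control cultures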; settings: S. cerevisiae CLN2oe strain, hits give high values
Procedure, shortened: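 Compound-treated yeast; growth vs vehicle ctrl = % inhibition. Genetically altered strain (cell-cycle control).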

[10] = NCI Yeast Anticancer Drug Screen. Data for the cln2 rad14 strain (AID 165);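 further: 0% = growth equal to vehicle treated cultures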; settings: S. cerevisiae cln2 rad14 strain, hits give high values
Procedure, shortened: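 Growth inhibition, relative to vehicle-treated controls, is the read-out. The test organism is a yeast strain with defined genetic alterations, cln2 rad14.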

[11] = NCI Yeast Anticancer Drug Screen. Data for the bub3 strain (AID 167); settings: S. cerevisiae bub3 mutant strain, hits give high values
Procedure, shortened: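 Growth of a checkpoint-deficient yeast mutant is measured after compound exposure. Values represent inhibition relative to vehicle.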

[12] = NCI Yeast Anticancer Drug Screen. Data for the wt2 strain (AID 169);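 further: 0% = growth of vehicle-treated yeast cultures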; settings: S. cerevisiae wt2 strain growth inhibition, hits give high values
Procedure, shortened: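 Compound exposure of yeast; growth compared with vehicle controls; inhibition reported.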

[13] = NCI Yeast Anticancer Drug Screen. Data for the mlh1 strain (AID 171);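 further: 0% = growth of vehicle-treated control cultures of the same strain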; settings: S. cerevisiae mlh1 strain growth inhibition, hits give high values
Procedure, shortened: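 Compounds are applied to a genetically altered yeast strain, and its growth is compared with that of vehicle-treated cultures to give percent inhibition.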

[14] = NCI Yeast Anticancer Drug Screen. Data for the sgs1 strain (AID 173);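 further: 0% = growth of vehicle-only control cultures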; settings: S. cerevisiae sgs1 mutant, hits give high values
Procedure, shortened: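 Compounds applied to genetically altered yeast; growth compared with vehicle-treated cultures to give % inhibition.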

[15] = NCI Yeast Anticancer Drug Screen. Data for the mlh1 rad18 strain (AID 175); settings: S. cerevisiae mlh1 rad18 strain growth inhibition, hits give high values
Procedure, shortened: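 Cells of a genetically altered yeast strain, deficient in DNA damage repair, were treated with compound. Their growth was then compared with that of vehicle-treated cultures to give inhibition.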

[16] = NCI Yeast Anticancer Drug Screen. Data for the rad18 strain (AID 177); settings: S. cerevisiae rad18 mutant growth inhibition, hits give high values
Procedure, shortened: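 Compounds are applied to a repair-deficient yeast strain, and growth is compared with that of vehicle-treated cultures to give percent inhibition.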

[17] = at 5.0 µM (retest, dose inferred, filed as 0.5)
[18] = at 50.0 µM (retest, dose inferred, filed as 5.0)

Measured: growth inhibition

Nc1n[n+]([O-])c2ccc(Cl)cc2[n+]1[O-]
active: [1]; at 3.7 µM 80% | [1]; at 11.0 µM 91% | [1]; at 33.0 µM 94% | [1]; at 100.0 µM 96% | [2]; at 100.0 µM 84% | [3]; at 3.7 µM 77% | [3]; at 11.0 µM 88% | [3]; at 33.0 µM 91% | [3]; at 100.0 µM 94% | [4]; at 33.0 µM 80% | [4]; at 100.0 µM 95% | [5]; at 3.7 µM 79% | [5]; at 11.0 µM 88% | [5]; at 33.0 µM 92% | [5]; [18] 95% | [5]; at 50.0 µM 96.8% | [5]; at 100.0 µM 94% | [6]; at 33.0 µM 83% | [6]; [18] 91% | [6]; at 50.0 µM 78% | [6]; at 100.0 µM 93% | [7]; at 11.0 µM 71% | [7]; at 33.0 µM 89% | [7]; at 100.0 µM 96% | [8]; [18] 91% | [8]; at 50.0 µM 93.2% | [9]; at 33.0 µM 84% | [9]; at 100.0 µM 95% | [10]; [18] 93% | [10]; at 50.0 µM 76.7% | [11]; at 33.0 µM 81% | [11]; [18] 93% | [11]; at 50.0 µM 82.8% | [11]; at 100.0 µM 90% | [12]; at 33.0 µM 85% | [12]; at 100.0 µM 95% | [13]; at 11.0 µM 70% | [13]; at 33.0 µM 93% | [13]; at 100.0 µM 96% | [14]; at 11.0 µM 78% | [14]; at 33.0 µM 91% | [14]; at 100.0 µM 95% | [15]; [18] 97% | [15]; at 50.0 µM 94.7% | [16]; at 3.7 µM 87% | [16]; at 11.0 µM 93% | [16]; at 33.0 µM 95% | [16]; at 100.0 µM 95%
inactive: [1]; at 1.2 µM 49% | [2]; at 1.2 µM 8% | [2]; at 3.7 µM 13% | [2]; at 11.0 µM 31% | [2]; at 33.0 µM 62% | [3]; at 1.2 µM 53% | [4]; at 1.2 µM 1% | [4]; at 3.7 µM 27% | [4]; at 11.0 µM 36% | [5]; at 1.2 µM 60% | [5]; [17] 65% | [6]; at 1.2 µM 9% | [6]; at 3.7 µM 22% | [6]; [17] 15% | [6]; at 11.0 µM 57% | [7]; at 1.2 µM 12% | [7]; at 3.7 µM 32% | [8]; [17] 48% | [9]; at 1.2 µM 6% | [9]; at 3.7 µM 32% | [9]; at 11.0 µM 55% | [10]; [17] 19% | [11]; at 1.2 µM 0% | [11]; at 3.7 µM 15% | [11]; [17] 24% | [11]; at 11.0 µM 44% | [12]; at 1.2 µM 8% | [12]; at 3.7 µM 30% | [12]; at 11.0 µM 57% | [13]; at 1.2 µM 15% | [13]; at 3.7 µM 38% | [14]; at 1.2 µM 18% | [14]; at 3.7 µM 55% | [15]; [17] 50% | [16]; at 1.2 µM 66%
